# GALR2 antag – blocks the human galanin receptor 2; inhibition, % at 4 µM; GALR2-expressing cells, antagonist mode; O43603; AID 828; 140,000 compounds, 0.39% hits; in the data active = inhibition above about 27%;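 note: cells stimulated with galanin 1-16 at roughly its EC80; 0% = agonist challenge control and 100% = basal control without agonist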
# GALR2 ag – GALR2 (human) receptor agonism; O43603; activation, % (test concentration not listed); GALR2-expressing cells, agonist activation read-out; 140,000 compounds, 0.48% hits; in the data active = activation above about 5%, passing the limit was not always enough;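 note: 0% = vehicle buffer wells and 100% = reference agonist at full effect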
# S1P2 antag – antagonists of human S1P2 receptor | O95136 | cell-based S1P2 antagonist assay, inhibition at 5 uM | inhibition, % at 5 µM | 97,000 compounds, 0.21% hits; in the data active = inhibition above about 45%;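 note: CRE beta-lactamase reporter cells expressing human S1P2 stimulated with S1P; 0% = agonist at EC80 alone and 100% = agonist plus reference antagonist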
# Target sequence (O95136 whole entry, looked up): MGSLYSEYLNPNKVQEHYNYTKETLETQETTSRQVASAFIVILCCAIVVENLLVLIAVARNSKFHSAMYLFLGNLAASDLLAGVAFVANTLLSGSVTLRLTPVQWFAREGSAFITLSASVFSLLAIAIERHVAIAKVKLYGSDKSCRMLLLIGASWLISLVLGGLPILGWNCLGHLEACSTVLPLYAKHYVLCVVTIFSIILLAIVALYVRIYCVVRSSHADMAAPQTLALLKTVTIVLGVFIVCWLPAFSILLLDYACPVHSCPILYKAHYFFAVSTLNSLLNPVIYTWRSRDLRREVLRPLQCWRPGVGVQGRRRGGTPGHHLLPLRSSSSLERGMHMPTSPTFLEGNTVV
# Phagocytosis inh – macrophage phagocytosis inhibition | J774A.1 macrophage IgG-bead phagocytosis, imaging | inhibition, % at 5 µM | 110,000 compounds, 0.07% hits | AID 1029;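 active = inhibition above the mean of the plate negative controls plus 5 SD, cut at about 13% in these data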;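 note: phagocytic index as fraction of beads internalized from green versus red external bead signal; plate controls were DMSO negative control for no effect and cytochalasin-D positive control for full effect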
# S1P2 ag – agonists of human S1P2 receptor. O95136. S1P2-expressing cell line, agonist reporter read-out. activation, % at 4.5 µM. 97,000 compounds, 0.46% hits; in the data active = activation above about 16%;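 note: 0% = vehicle low control and 100% = maximal reference agonist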
# An asterisk follows results filed as active; . = no result given; [ ] = remark or other dose. Only some compounds are listed: those with a hit (about 1.3% of all), similar ones and a draw of the others.
SMILES,GALR2 antag,GALR2 ag,S1P2 antag,Phagocytosis inh,S1P2 ag
Cc1c(Cc2ccccc2)c(=O)oc2c(CN(C)C)c(O)c(Cl)cc12,3,8.3*,.,.,.
Cc1ccccc1NC1=CC(=O)CC(C)(C)C1,7,-3,-5,.,-4
CCc1nc(SCC(=O)Nc2ccc3c(c2)OCCO3)c2oc3ccccc3c2n1,-2,0,-13,.,2
CC(OC(=O)c1ccc(S(=O)(=O)NCc2ccco2)cc1)C(=O)Nc1ncc(Cl)cc1Cl (configuration not stated),5,-1,.,-2,.
COc1ccccc1NC(=O)CN(Cc1ccccc1)S(C)(=O)=O,-2,-2,-19,.,0
CCN(CC)c1ccc2c(C)c(-c3ccc(N)cc3)c(=O)oc2c1,15,4,.,-1,.
C/C(N)=C(/C#N)C(=O)CSc1nc2ccccc2c(=O)n1CCCOC(C)C,-7,5.6*,.,.,.
Cc1nc(NCc2ccco2)c2c(C)c(C)sc2n1,6,-3,2,-1,0
Cc1ccnc(SCC(=O)Nc2sc3c(c2C#N)CCCC3)n1,22,-2,47*,-1,-5
N=c1c(C(=O)NCC2CCCO2)cc2c(=O)n3ccccc3nc2n1Cc1cccnc1 (configuration not stated),-1,5.8*,.,-2,.
COc1cccc(NC(=O)c2cn(C)c(=O)c3cc(OC)c(OC)cc23)c1,-1,-2,-29,.,28*
COc1cccc(/C=C/C(=C2\C(=O)N(c3ccccc3)N=C2C)c2ccc(Br)cc2)c1OC,-5,-2,24,.,-5
COc1ccc(CC(=O)Nc2cccc(-c3nnc(-c4ccccc4)o3)c2)cc1OC,12,-1,56*,2,-6
Cc1cc(C(=O)CSc2nnnn2C)c(C)n1-c1ccc2c(c1)OCCO2,-8,0,9,0,-4
CC(C)(C)c1ccc(CNc2ccc([N+](=O)[O-])cn2)cc1,15,0,.,-1,.
Cc1ccc(-c2nnc3c4ccccc4c(C)nn23)cc1S(=O)(=O)N1CCN(CCO)CC1,-3,1,-41,-1,17*
Clc1ncnc2c1oc1ccccc12,19,-2,7,-1,-3
Cc1ccc2c(c1)c(-c1ccccc1)nc1nncn12,1,0,.,0,.
NC(=O)CCNC(=O)c1ccc(Cl)cc1,-8,-2,25,-1,44*
Cc1ccc(CSc2nnc(-c3ccco3)n2N)cc1,-5,-3,6,-2,26*
COc1cccc(-c2nnc3n2N=C(C(C)(C)C)CS3)c1,20,-2,98*,.,-8
COc1ccc(-n2cnnc2SCc2csc(-c3ccccc3)n2)cc1,8,0,.,-1,.
O=C(c1ccccc1)C(CCC(CN1CCOCC1)C(=O)c1ccccc1)CN1CCOCC1 (configuration not stated),8,0,53*,2,-6
Clc1ccc(-c2ccc(/C=N/Nc3cc(N4CCOCC4)nc(N4CCOCC4)n3)o2)cc1,-10,30*,-69,.,54*
CCCn1c(N)c(C(=O)CSc2nc3ccccc3n2CCC#N)c(=O)n(C)c1=O,5,0,-12,0,26*
SMILES,GALR2 antag,GALR2 ag,S1P2 antag,Phagocytosis inh,S1P2 ag
Cc1ccc(/C=C2\CCC3=C2OC(N)=C(C#N)C3c2ccc(C)cc2)cc1 (configuration not stated),-7,12*,24,-2,17*
C=CCSC1=N/C(=C\c2cc(OCC)c(OC(C)=O)c([N+](=O)[O-])c2)C(=O)S1,7,-1,.,1,.
COc1cc(-c2nnc3sc(C4CCCCC4)nn23)cc(OC)c1OC,-9,2,-21,0,20*
CCCCOc1ccccc1NC(=O)Cn1c(-c2nonc2N)nc2ccccc21,18,7.8*,.,-1,.
Cc1ccc(-c2cc(C(F)F)nc(NCc3cccnc3)n2)cc1,-6,5.0*,-12,.,-7
COc1ccccc1CCNCc1ccc(OC)c(OCc2ccccc2)c1,18,-1,48*,0,-5
CCCCNc1cc(=O)n(C)c(=O)[nH]1,12,-1,-4,0,38*
Cc1cnn(-c2ccc3nnc(-c4ccc(Br)cc4)n3n2)c1,16,1,.,-2,.
COc1ccc(Cl)cc1NC(=O)CSc1nnc(CN2CCOCC2)n1-c1ccc(Cl)cc1,-9,-1,-13,-1,1
Cc1cccn2c(=O)c(/C=C(\C#N)C(=O)NC3CCS(=O)(=O)C3)c(N3CCC(C)CC3)nc12 (configuration not stated),-19,5,.,-6,.
CCCCCOc1ccc(CSC(=N)N)cc1[N+](=O)[O-],-16,2,14,0,2
CC(Cc1ccccc1)C(=O)NCc1ccncc1 (configuration not stated),-1,0,.,.,.
Cc1ccc2nc3c(cc(C(=O)NCC4CCCO4)n3C)c(=O)n2c1 (configuration not stated),-8,0,7,.,-1
Cc1cccc2sc(NNC(=O)c3ccc(S(=O)(=O)N4CCCC(C)C4)cc3)nc12 (configuration not stated),-1,5.2*,.,.,.
CC(C)C(C)(C#N)NC(=O)CSc1nc(C2CCCCC2)n(-c2ccccc2)n1 (configuration not stated),1,0,.,.,.
Cc1cccc(C2=NC(C(F)(F)F)(C(F)(F)F)c3c(n(-c4ccc(F)cc4)c(=O)[nH]c3=O)N2)c1,0,-2,.,-5,.
COc1cc(/C=C/C(=O)Nc2nc3ccc(S(=O)(=O)N(C)C)cc3s2)cc(OC)c1OC,11,2,.,-5,.
COc1cc(-c2nnc3n2N=C(c2ccccc2)CS3)cc(OC)c1OC,-7,1,-26,2,34*
CCCOc1ccc(C2C(C(=O)OC)=CN(CCOC)C=C2C(=O)OC)cc1,-13,6.9*,-18,1,17*
O=C(Nc1ccc(C(F)(F)F)cc1)c1cc(S(=O)(=O)NCC2COc3ccccc3O2)ccc1F (configuration not stated),0,0,.,-11,.
Cc1ccc(-c2nn3c(C)nnc3s2)cc1NC(=O)c1ccc(-c2ccc(Cl)cc2Cl)o1,-3,6.8*,.,-1,.
Cc1ccccc1-n1c(C)nnc1SCc1cc(=O)oc2ccc3ccccc3c12,0,1,.,-1,.
COc1ccc(CC(=O)Nc2cccc(-c3nnc(-c4cccc(C)c4)o3)c2)cc1OC,28*,-1,.,0,.
Cc1ccc(-c2nnc3c4ccccc4c(C)nn23)cc1S(=O)(=O)N1CCN(C)CC1,10,1,2,.,-2
COc1cc(OC)cc(C(=O)NCCC(=O)NCCc2ccc(OC)c(OC)c2)c1,11,0,.,-11,.
COc1ccc(C(=O)N=C2CCC(C#N)=C3c4cc(OC)c(OC)cc4CCN23)cc1,14,3,.,-9,.
CCCCN(CCCNC(=O)C1CCN(S(=O)(=O)CC)CC1)c1ccccc1,2,0,-6,.,-3
Oc1cccc(C(=S)N2CCN(Cc3ccccc3)CC2)c1,0,-1,12,-1,56*
COc1cc2c(cc1OC)C1=C(C#N)CCC(=O)N1CC2,-22,0,-27,.,62*
CC(=O)Nc1ccc(NC(=O)CSC2=NCCS2)cc1,-1,-1,18,3,-9

# Source: PubChem BioAssay
